Screening data deposited in PubChem BioAssay by National Center for Advancing Translational Sciences (NCATS).
Hits are enriched below; roughly 11% of the tested compounds scored in any of these assays.
ALDH1A1 inh-1 = inhibitors of human aldehyde dehydrogenase 1A1; P00352; AID 1030; Potency, µM (series often up to 75.3 µM), for inactives: at the top dose activity, negative = inhibition, usual class: inhibitors; 220,000 tested, 7.3% active; Purified ALDH1A1, NADH fluorescence, propionaldehyde substrate;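 note: potency is the fitted concentration of half-maximal effect; plate controls were no enzyme wells and a reference inhibitor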
IMPase inh = IMPase inhibition in cells; P97697; CHO-M1 cells, IP1 accumulation, HTRF TR-FRET ratio; inhibition (IP1 accumulation), % at 46.1 µM; 120,000 tested, under 10 active; AID 901; active = well fitted curve in the direction sought with a large enough effect in the signal ratio, not every such curve was filed as active; inconclusive = small, poorly fitted or top-dose-only effect, or a change in a side signal; inactive = no such curve, though single readings can be large or run the other way; the % refers to the signal ratio;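 note: cells stimulated with carbachol in lithium chloride buffer; plate controls were DMSO basal wells for no effect and reference inhibitor wells for full effect; higher means more IMPase inhibition seen as more IP1 and lower FRET ratio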
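Carbachol-driven Gq signalling in CHO-M1 cells (2000/well) generates IP1. Compounds that block IMPase raise IP1 and so reduce the FRET signal from Eu-anti-IP1 and d2-IP1 after a 10 min room-temperature lysis.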
12-hLO inh = blocks human 12-lipoxygenase activity. Potency, µM (series often up to 57.1 µM), inactives show at the highest dose activity change, negative = inhibition, hits mostly inhibitors. 150,000 tested, 0.12% active. purified 12-hLO, xylenol orange hydroperoxide absorbance; active = well fitted curve in the direction sought with a large enough effect; inconclusive = small, poorly fitted or top-dose-only effect, or another doubt; inactive = no such curve, though single readings can be large; an effect the other way counts as inactive or inconclusive; note: potency is the fitted concentration of half-maximal effect; % is set by controls: 0 for no effect and ±100 for the full control effect; nearly all actives have a fitted effect of over 55% in size
Target sequence (P18054 whole entry, looked up): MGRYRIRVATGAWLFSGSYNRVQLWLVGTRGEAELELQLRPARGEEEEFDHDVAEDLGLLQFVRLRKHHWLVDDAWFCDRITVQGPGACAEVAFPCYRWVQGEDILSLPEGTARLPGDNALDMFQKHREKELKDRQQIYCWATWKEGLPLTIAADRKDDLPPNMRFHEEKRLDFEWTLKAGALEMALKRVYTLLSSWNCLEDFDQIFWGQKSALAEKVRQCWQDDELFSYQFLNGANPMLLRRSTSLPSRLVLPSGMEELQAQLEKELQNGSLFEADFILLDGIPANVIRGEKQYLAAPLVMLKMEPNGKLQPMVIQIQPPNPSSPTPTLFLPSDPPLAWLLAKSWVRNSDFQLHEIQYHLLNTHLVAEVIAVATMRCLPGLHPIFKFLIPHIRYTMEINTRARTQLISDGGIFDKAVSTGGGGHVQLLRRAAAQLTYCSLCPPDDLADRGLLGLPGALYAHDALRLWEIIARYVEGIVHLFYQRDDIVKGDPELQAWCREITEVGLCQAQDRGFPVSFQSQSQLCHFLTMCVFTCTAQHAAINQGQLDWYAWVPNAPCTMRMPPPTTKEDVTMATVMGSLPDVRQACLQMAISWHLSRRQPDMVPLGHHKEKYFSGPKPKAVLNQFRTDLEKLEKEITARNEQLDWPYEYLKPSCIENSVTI
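Lipoxygenase turnover measured by absorbance at 573 and 405 nm after Fe-XO development. Human 12hLO 150 nM, arachidonate 40 uM, pH 7.0 Hepes buffer with detergent; 15 min compound preincubation, 30 min reaction.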
HPGD inh = HPGD (human) dehydrogenase inhibition; purified HPGD, NADH fluorescence kinetic, PGE2 substrate; Potency, µM, for the others: at the highest dose activity change, negative = inhibition, most hits filed as inhibitors; 150,000 tested, 4.3% active; note: potency is the fitted concentration of half-maximal effect; % is set by controls: 0 for no effect and ±100 for the full control effect
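NADH formation kinetics: reaction with 30 uM PGE2 and 1 mM NAD+ (final), 20 nM enzyme, Tris-HCl pH 8 with Tween 20, after 15 min compound preincubation at room temperature. Fluorescence change, last versus first of five reads.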
IMPase Li inh = cell-permeable IMPase inhibitors with lithium potentiation. CHO-M1 cells, IP1 TR-FRET (IP-One), carbachol + lithium. Potency, µM (highest dose often 59.4 µM), for the others: top-dose activity, negative = IMPase inhibition, usual class: inhibitors. 210,000 tested, 0.35% active; active = well fitted curve in the direction sought with a large enough effect; inconclusive = small, poorly fitted or top-dose-only effect, or another doubt; inactive = no such curve, though single readings can be large; an effect the other way counts as inactive or inconclusive;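 note: IP1 builds up when IMPase is blocked and the TR-FRET signal falls; potency is the fitted concentration of half-maximal effect; plate controls were basal vehicle for no effect and high inhibitor control for full effect; nearly all actives have a fitted effect of over 50% in size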
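IP1 accumulation measured by competitive TR-FRET in lysed CHO-M1 cells after 30 min compound exposure at 37C, with a small lithium addition to potentiate weak responses. Hill-equation AC50 from ratio and donor-channel data.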
PNC assembly inh = inhibitors of perinucleolar compartment assembly | 140,000 tested, 3.1% active | activity change (PNC), negative = inhibition, % at 10 µM | PC3M PTB-GFP, PNC prevalence imaging, 16 h; stronger effect = lower value;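 active = readout at or below -70, meaning at least 70% loss of cells showing the perinucleolar compartment, a nuclear body marking cancer cells; inconclusive = readout between -30 and a set limit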;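 note: plate controls were DMSO wells for no effect and camptothecin positive control wells for full effect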
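Read-out is percentage of cells bearing a perinucleolar compartment, from automated 20x imaging of fixed, Hoechst-stained PC3M PTB-GFP cells. Cells were seeded 4 h, then exposed 16 h to compound (23 nl of library stock) in duplicate plates.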
ALDH1A1 inh-2 = Confirms inhibition of human ALDH1A1 with counterscreen. 90 tested, 90% active. shares compounds with ALDH1A1 inh-1. AID 493210. purified ALDH1A1, NADH fluorescence, propionaldehyde/NAD+. Potency, µM (series often up to 57.1 µM), for the others: top-dose activity change, negative = inhibition, hits mostly inhibitors; calls by dose curve
Active calls of the source: *; ? = inconclusive; . = no result given; [ ] = remark or other dose. Unless noted, calls come from the whole dose curve; as a rule, active = well fitted inhibition curve with a large enough effect (not every such curve was filed as active); inconclusive = small, poorly fitted or top-dose-only effect, or another doubt; inactive = no such curve, though single readings can be large or run the other way.

SMILES	ALDH1A1 inh-1	IMPase inh	12-hLO inh	HPGD inh	IMPase Li inh	PNC assembly inh	ALDH1A1 inh-2
CC1CCC(C(C)C)[C@H](O)C1 (stereo partly specified)	-2%	.	1%	-11%	-2%	.	.
CCOc1ccc(N(C(C)C(=O)NCCSc2ccc(Cl)cc2)S(C)(=O)=O)cc1 (stereo unspecified)	.	0	.	.	.	.	.
CCOC(=O)N1CCN(Cc2nc3c(c(=O)n(C)c(=O)n3C)n2CCC(C)C)CC1	0.22µM*	1	4%	-16%	5%[38.3 µM]	?	0.18µM*
COc1ccccc1NC(=O)CN1CCN(CC(=O)Nc2ccc3c(c2)OCCO3)CC1	3.5µM*	8	-3%	-2%	25%[38.3 µM]	9	3.2µM*
COc1ccccc1-n1nnnc1SCC(=O)Nc1cc(C)on1	0.71µM*	6	4%	-8%	20%[38.3 µM]	?	0.89µM*
COc1ccc(O[C@H]2C=C[C@@H](c3ccccc3)O[C@H]2COC(=O)CC/C(C)=N\O[C@@H](C)CN2CCCc3nc(C)c(C)cc32)cc1	-10%[13.5 µM]	.	.	.	.	.	.
Cc1cnc(CNc2ncncc2-c2ccccc2CN(C)C)cn1	-5%	.	-6%	-14%	20%	.	.
CN(Cc1ccccc1)Cc1nc2c(c(=O)n(C)c(=O)n2C)n1CCCc1ccccc1	0.71µM*	25	-4%	-5%	21%[38.3 µM]	?	0.56µM*
COC(=O)c1sccc1NC(=O)CSc1nnnn1-c1ccccc1C	0.56µM*	7	-9%	?	29%[38.3 µM]	25	0.79µM*
Cc1ccc(Cn2c(CN3CCN(C(=O)c4ccco4)CC3)nc3c2c(=O)n(C)c(=O)n3C)cc1	0.16µM*	2	-12%	-11%	-19%[38.3 µM]	-6	0.5µM*
COCCCNC(=O)CSc1nc(-c2ccc(OC)cc2)[nH]c1-c1ccc(OC)cc1	.	5	.	.	.	.	.
Cc1c(NC2=C(Cl)C(=O)N(c3ccccc3)C2=O)c(=O)n(-c2ccccc2)n1C	?	-1	-14%	-22%	38%[38.3 µM]	-17	.
CCOC(=O)N1CCN(Cc2nc3c(c(=O)n(C)c(=O)n3C)n2CCCc2ccccc2)CC1	0.63µM*	12	-5%	3%	26%[38.3 µM]	2	0.63µM*
NC[C@@H]1O[C@@H](O[C@H]2[C@H](O)[C@@H](O[C@@H]3O[C@@H](CO)[C@H](O)[C@@H](N)[C@@H]3O)[C@H](N)C[C@@H]2N)[C@@H](O)[C@H](O)[C@H]1O	16%	.	0%[0.00818 µM]	-17%	0%	.	.
O=S(=O)(c1ccccc1)N1CCC2(CCN(Cc3nccs3)CC2)CC1	8%	.	6%	-12%	18%	.	.
CC1(C)Cc2nc3oc4c(NCc5ccccc5)ncnc4c3cc2CO1	?	-15	-3%	?	-1%[38.3 µM]	11	.
CCCCC(=O)Nc1ccc(Br)cc1C(=O)O	6%	2	0%	-19%	19%[38.3 µM]	-5	.
Cc1ccc(NCCC(=O)c2cccc([N+](=O)[O-])c2)c(C)c1	0.13µM*	?	0%	-19%	1%	-84*	0.4µM*
CC1=C(C(=O)OCC(C)C)C(c2cccs2)NC(=S)N1 (stereo unspecified)	0.13µM*	4	?	.	.	?	0.25µM*
CCOC(=O)c1c(NC(=O)/C=C/c2ccc(C(C)C)cc2)sc2c1CCC2	.	-11	.	.	.	.	.
O=C(N[C@@H](Cc1ccccc1)C(=O)CCl)OCc1ccccc1	0.35µM*	9	-4%	11µM*	22%	.	0.25µM*
COc1ccc(NC(=O)CSc2c3c(nc4ccccc24)CCC3)c(OC)c1	8%	.	-1%	-2%	3%	-12	.
COc1ccc(OC)c(-n2nnnc2SCC(=O)Nc2ccc3c(c2)OCCO3)c1	0.063µM*	3	-3%	.	.	22	0.1µM*
CCOC(=O)N1CCN(Cc2nc3c(c(=O)n(C)c(=O)n3C)n2Cc2ccccc2C)CC1	0.25µM*	11	-5%	-9%	3%[38.3 µM]	-17	0.35µM*
CC(=O)NC1C(=O)N(CC(C)C)c2ccccc21 (stereo unspecified)	0.04µM*	6	11%	-8%	-13%[38.3 µM]	-29	1µM*
CCN(CC)S(=O)(=O)c1cccc(NC(=O)/C=C/c2ccc([N+](=O)[O-])cc2)c1	3%	-2	-4%	-4%	6%	-26	.
